Data reported in article PMC4336329 (PLoS ONE, 2015).
Hit rate of the full screen: of about 310,000 compounds, about 14,000 (4.5%) showed an effect of 50% or more. Effects have a minus sign here. This is one part of a sample in which strong results are shown more often than they occur.

biological target: human ether-à-go-go-related gene (hERG) potassium channel (human, UniProt Q12809); experiment: primary screen, population patch clamp on CHO cells stably expressing hERG; higher = less effect of the substance
Sequence (Q12809 whole entry, looked up): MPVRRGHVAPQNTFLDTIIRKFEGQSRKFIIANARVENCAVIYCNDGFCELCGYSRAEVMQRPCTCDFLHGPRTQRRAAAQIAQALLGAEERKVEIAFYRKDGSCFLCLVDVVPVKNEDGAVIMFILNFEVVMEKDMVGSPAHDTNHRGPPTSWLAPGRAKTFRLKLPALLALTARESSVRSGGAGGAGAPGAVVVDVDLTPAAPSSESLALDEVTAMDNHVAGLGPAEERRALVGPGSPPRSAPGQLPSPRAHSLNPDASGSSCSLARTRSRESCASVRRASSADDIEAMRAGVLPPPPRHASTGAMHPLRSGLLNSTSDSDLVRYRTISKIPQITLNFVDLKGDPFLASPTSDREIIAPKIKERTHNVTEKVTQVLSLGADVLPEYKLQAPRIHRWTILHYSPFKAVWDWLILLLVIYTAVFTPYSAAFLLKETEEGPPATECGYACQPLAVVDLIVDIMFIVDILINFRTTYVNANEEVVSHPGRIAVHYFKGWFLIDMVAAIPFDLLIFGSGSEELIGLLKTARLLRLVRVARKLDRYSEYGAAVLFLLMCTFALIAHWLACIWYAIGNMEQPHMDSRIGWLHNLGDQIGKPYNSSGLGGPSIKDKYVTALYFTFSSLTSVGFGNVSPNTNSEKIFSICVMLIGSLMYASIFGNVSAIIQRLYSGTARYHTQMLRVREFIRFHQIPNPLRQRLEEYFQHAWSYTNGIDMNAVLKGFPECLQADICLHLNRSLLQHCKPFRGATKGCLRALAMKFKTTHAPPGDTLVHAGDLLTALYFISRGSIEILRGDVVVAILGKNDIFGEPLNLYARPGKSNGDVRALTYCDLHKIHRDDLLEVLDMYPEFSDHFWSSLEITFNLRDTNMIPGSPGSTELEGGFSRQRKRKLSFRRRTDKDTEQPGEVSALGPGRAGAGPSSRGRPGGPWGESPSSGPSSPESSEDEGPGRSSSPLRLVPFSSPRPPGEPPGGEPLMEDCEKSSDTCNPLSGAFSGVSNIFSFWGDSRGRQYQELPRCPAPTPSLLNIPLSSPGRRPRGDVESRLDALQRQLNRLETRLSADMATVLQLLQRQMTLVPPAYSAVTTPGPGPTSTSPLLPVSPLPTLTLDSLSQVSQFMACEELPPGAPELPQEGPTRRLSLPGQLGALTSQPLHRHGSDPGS
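Note: peak tail current of the secondary pulse compared with the same well before compound.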

SMILES	hERG current change (%, negative = inhibition) at 10uM [%]
O=C(CCc1c[nH]c2ccccc12)NC1CC1	14.1
CCc1c(C)nc2ncnn2c1N1CCCC(C(=O)NCc2ccc3c(c2)OCO3)C1 (centres unmarked)	-37.4
CC1CCN(CC(O)COc2ccc(F)cc2)CC1 (centres unmarked)	-37.7
Cc1ccc(C(=O)N/C(=C/C=C/c2ccccc2)C(=O)NCc2ccco2)cc1	-28.9
COc1ccc(Cc2noc(CN(C)CC3(N4CCOCC4)CCCCC3)n2)cc1OC	-15.5
CC(=O)Nc1cccc(-c2cnc3ccccc3n2)c1	-9.95
COc1ccc(C(=O)N2CCCC(CNC(=O)c3ccc(F)cc3)C2)cc1OC (centres unmarked)	3.14
CC12CN3CC(C)(CN(C1)C31CCOCC1)C2=O	11.4
O=C(CCN1CCOCC1)c1ccc(Cl)cc1	28.3
O=C1OCC/C1=C\c1ccc(O)cc1	12.3
Br.CCn1c(=N)n(CC(=O)c2ccc(OC)cc2)c2ccccc21	-18.6
c1ccc(CNc2nc(NCc3ccco3)nc(N3CCOCC3)n2)cc1	-28.5
O=C(c1cccn2c(=O)c3cc4ccccc4cc3nc12)N1CCN(c2ccccc2)CC1	-7.73
COc1ccc2oc(=O)cc(CN3CCN(Cc4ccc(OC)c(OC)c4OC)CC3)c2c1	-39.7
Cc1sc2nc(CSc3ccccc3)nc(N3CCOCC3)c2c1C	2.04
Cc1cn(S(=O)(=O)c2cc(Br)ccc2Br)cn1	1.08
Cc1cc[n+](CC(=O)c2ccccc2)c2ccccc12.[Br-]	-8.1
Cc1cccn2c(=O)c3cc(C(=O)NCC4CCCO4)c(=N)n(C4CCCCC4)c3nc12 (centres unmarked)	-77.3
CNC(=O)COc1ccc2oc3c(c2c1)CCCC3	9.14
C/C(=N/NC(=O)CSc1nc2ccccc2s1)c1ccncc1	-24
CCN1CC(CN(C)Cc2nc(-c3ccco3)oc2C)CC1=O (centres unmarked)	10.4
COc1ccc(NC(=O)CCCN2C(=O)C(c3ccccc3)Oc3cccnc32)cc1OC (centres unmarked)	1.23
O=C(COc1ccc(Cl)cc1)NC1CCSC1=O (centres unmarked)	-16.8
CCN(CCCNC(=O)COc1cc(=O)n(CC)c2ccccc12)Cc1ccccc1	-19.8
O=C(CC(Sc1n[nH]c(-c2ccccc2)n1)c1ccccc1)NCc1ccccc1 (centres unmarked)	-16
Cc1ccc(C(=O)NC2CCCC(C)C2C)cc1S(=O)(=O)N1CCCCC1 (centres unmarked)	-20.6
COc1ccc(/C=C/C(=O)NC(=S)NNC(=O)c2ccco2)cc1	13.8

SMILES	hERG current change (%, negative = inhibition) at 10uM [%]
CNC[C@H](NC[C@@H](NCCCc1ccccc1)c1ccccc1)[C@H](C)O	11.7
Cc1c(C(=O)N2CCN(c3ccccc3)CC2)sc2ncnc(N3CCN(c4ccccn4)CC3)c12	-35.1
Cc1ccc(-c2nnn(CC(=O)N(Cc3ccc(F)cc3)C(C(=O)NC3CCCC3)c3ccncc3)n2)o1 (centres unmarked)	-12.4
CCN(CC)CCNC(=O)C(Oc1ccccc1)Oc1ccccc1	-65.4
CCCC(=O)OCCn1c(Br)nc2c1c(=O)[nH]c(=O)n2C	16.9
CCOC(=O)C1(CCOc2ccccc2)CCN(Cc2ccccc2O)CC1	-30.8
CCOc1ncnc2c1sc1nc(C)cc(C)c12	16
Cc1ccc(Nc2nc(N)c([N+](=O)[O-])c(N3CCC(C)CC3)n2)cc1C	7.13
CCN(CC)CCCNC(=O)Cn1ncc2c(=O)oc3ccc(C)cc3c21	-7.17
COc1ccc(Nc2nc(N)nc(COc3ccc(OC)cc3)n2)cc1	4.75
CN(Cc1cnccn1)C(=O)C1CCC(=O)N(CCc2ccccc2)C1 (centres unmarked)	19.7
COc1cccc(CN(C)C(=O)c2cc(COc3ccc(-n4cncn4)cc3)on2)c1	-79.9
c1ccc(N2CCN(c3nc(-c4ccccn4)nc4ccccc34)CC2)cc1	-73.9
O=C(O)C1Cc2ccccc2-c2ccccc2C1	20.1
O=C(NCC1CCCO1)c1ccc[nH]1 (centres unmarked)	12.3
COc1ccc(Cl)cc1NC(=O)CSc1nc(C)cc(C)n1	-32.6
CCC(C)c1ccc(NC(=S)NC2CCN(Cc3ccccc3)CC2)cc1 (centres unmarked)	-61.8
CCOC(=O)c1nc(C)sc1-c1ccnn1S(=O)(=O)c1ccccc1C(F)(F)F	-25.1
CC(OC(=O)CCN1C(=O)c2cccc([N+](=O)[O-])c2C1=O)C(=O)Nc1cc(Cl)cc(Cl)c1 (centres unmarked)	-68.6
O=c1[nH]c(=O)n(CCC2=CCCCC2)c(O)c1C=NC1CCN(Cc2ccccc2)CC1	-58.6
O=C(CC(SCCO)c1ccc2c(c1)OCO2)c1cccs1 (centres unmarked)	-16.7
Cc1cc(C)c2nc(N3CCC(C(=O)NCc4cccnc4)CC3)sc2c1	-79
Cc1cc(-c2cc(C(=O)NC3CCCC3)on2)nc(NC2CCCC2)n1	4.57
Cc1nc2c(C)cccc2c2c1CCS2	0.813
CCc1ccc2[nH]c(=O)c(CN(CCCN3CCOCC3)C(=O)Nc3ccccc3)cc2c1	-54.2
N=c1c2c(ncn1CCCO)Oc1c(ccc3ccccc13)C2c1ccccc1 (centres unmarked)	-70.4
